# Activity calls are given as the source filed them. Calls follow the shape of the full dose curve.
# Conditions: Ebola virus entry cell assay, ratio channel
SMILES,outcome,AC50
CC=CC1=C(C(=O)O)N2C(=O)[C@H](NC(=O)[C@H](N)c3ccc(O)cc3)[C@@H]2SC1,inactive,–
C[C@](O)(CS(=O)(=O)c1ccc(F)cc1)C(=O)Nc1ccc(C#N)c(C(F)(F)F)c1,inactive,–
C=C1C(=C/C=C2\CCC[C@]3(C)[C@@H]([C@H](C)CCCC(C)(C)O)CC[C@@H]23)C[C@@H](O)C[C@@H]1O,inactive,–
O=C(O)C[C@H](O)C[C@H](O)/C=C/c1c(C2CC2)nc2ccccc2c1-c1ccc(F)cc1,inactive,–
CC(=O)S[C@@H]1CC2=CC(=O)CC[C@]2(C)[C@H]2CC[C@@]3(C)[C@@H](CC[C@@]34CCC(=O)O4)[C@H]12,inactive,–
CN1CCN(C(c2ccccc2)c2ccc(Cl)cc2)CC1 (stereo not drawn),–,10 µM (active)
CO/N=C(\C(=O)N[C@@H]1C(=O)N2C(C(=O)O)=C(COC(C)=O)CS[C@H]12)c1csc(N)n1 (stereo in doubt),inactive,–
O=P(O)(O)C(Sc1ccc(Cl)cc1)P(=O)(O)O,inactive,–
COc1ccc2c(c1)C13CCCC[C@@H]1C(C2)N(C)CC3 (stereo partly drawn),inactive,–
C[N+]1(C)[C@@H]2CC(OC(=O)C(O)(c3cccs3)c3cccs3)C[C@H]1[C@@H]1O[C@@H]12 (stereo partly drawn),inactive,–
Cc1nnc2n1-c1ccc(Cl)cc1C(c1ccccc1)=NC2,inactive,–
CC[C@H](C)C(=O)O[C@H]1C[C@H](O)C=C2C=C[C@H](C)[C@H](CC[C@@H](O)C[C@@H](O)CC(=O)O)[C@H]21,inactive,–
CN1C[C@H](C(=O)N[C@]2(C)O[C@@]3(O)[C@@H]4CCCN4C(=O)[C@H](Cc4ccccc4)N3C2=O)C=C2c3cccc4[nH]cc(c34)C[C@H]21,inactive,–

# Reference: PubChem BioAssay (NCATS)
